LMNA splice mod: qHTS Assay for Modulators of Lamin A Splicing; HeLa LMNA splicing GFP/RFP minigene ratio, 48 h; Potency, µM (top dose mostly 46.1 µM), without a hit: at the top dose ratio change, negative = inhibition, usual class: inhibitors; hit rate 0.01% among 200,000; active = well fitted inhibition curve with a large enough effect in the signal ratio, with a control signal flat, not every such curve was filed as active; inconclusive = small, poorly fitted or top-dose-only effect, or effect the other way, or a change in a side signal; the % refers to the signal ratio; also: % is scaled to controls: 0 for no effect and ±100 for the full control effect
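Read-out is the ratio of GFP to DsRed2 object intensity, acquired by 488 nm laser-scanning cytometry on HeLa lamin A-EGFP minigene reporter cells. Compound incubation 48 hrs at 37 °C in Opti-MEM with 2% FBS; DMSO 0.5% final.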
ALDH1A1 inh: qHTS Assay for Inhibitors of Aldehyde Dehydrogenase 1 (ALDH1A1) | Aldehyde dehydrogenase 1A1 (Homo sapiens), P00352 | Purified ALDH1A1, NADH fluorescence, propionaldehyde substrate | Potency, µM (titrated, usually from 75.3 µM), inactives show at the highest dose activity, negative = inhibition, usual class: inhibitors | hit rate 7.3% among 220,000 | AID 1030, 2008;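 also: plate controls were no enzyme wells and a reference inhibitor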
HTT ATP protect: qHTS Multiplex Assay to Identify Dual Action Probes in a Cell Model of Huntington: Cytoprotection (ATP). Potency, µM (series often up to 56.4 µM), inactives show cytoprotection (ATP increase), usual class: activators. hit rate 0.14% among 230,000. PC12 HTT-Q103 induced, cytoprotection, ATP luminescence, 40 h; active = well fitted curve in the direction sought with a large enough effect; inconclusive = small, poorly fitted or top-dose-only effect, or another doubt; inactive = no such curve, though single readings can be large; an effect the other way counts as inactive or inconclusive; also: % of control where 0% means no effect; nearly all actives have a fitted effect of over 45% in size
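PC12 cells with ecdysone-inducible HTT exon 1 Q103-GFP, induced with 100 nM tebufenozide and co-treated with library compounds in a dose series (1536-well, 1500 cells/well). Cytoprotection read as ATP content by ATPlite luminescence.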
HPGD inh: qHTS Assay for Inhibitors of HPGD (15-Hydroxyprostaglandin Dehydrogenase); 15-hydroxyprostaglandin dehydrogenase [NAD(+)] (Homo sapiens), P15428; purified HPGD, NADH fluorescence kinetic, PGE2 substrate; Potency, µM, inactives show at the top dose activity change, negative = inhibition, most hits filed as inhibitors; hit rate 4.3% among 150,000; AID 894, 2007; also: % is scaled to controls: 0 for no effect and ±100 for the full control effect
Target sequence (P15428 whole entry, looked up): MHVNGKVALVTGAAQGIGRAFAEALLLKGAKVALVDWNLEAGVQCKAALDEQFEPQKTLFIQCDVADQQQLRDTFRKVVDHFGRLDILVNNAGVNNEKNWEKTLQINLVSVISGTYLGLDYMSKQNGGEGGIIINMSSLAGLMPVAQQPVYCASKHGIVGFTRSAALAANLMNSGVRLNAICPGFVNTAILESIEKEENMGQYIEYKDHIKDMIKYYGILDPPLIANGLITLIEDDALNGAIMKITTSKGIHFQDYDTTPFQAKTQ
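20 nM HPGD preincubated 15 min at room temperature with compound in 50 mM Tris-HCl pH 8, 0.01% Tween 20. Started with 1 mM NAD+ and 30 uM prostaglandin E2; NADH fluorescence (360/450 nm) read 5 times over 30-s intervals, last minus first.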
HttQ103 aggreg: qHTS Multiplex Assay to Identify Dual Action Probes in a Cell Model of Huntington: Aggregate Formation (GFP); AID 1688, 2009; PC12 HttQ103-GFP aggregates, Acumen cytometry, 40 h; Potency, µM (titrated, usually from 46.1 µM), for inactives: at the top dose activity change, negative = inhibition, actives largely listed as inhibitors; hit rate 1.1% among 220,000; active = well fitted curve in the direction sought with a large enough effect; inconclusive = small, poorly fitted or top-dose-only effect, or another doubt; inactive = no such curve, though single readings can be large; an effect the other way counts as inactive or inconclusive; also: % is scaled to controls: 0 for no effect and ±100 for the full control effect; nearly all actives have a fitted effect of over 60% in size
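Using laser scanning cytometry, GFP-positive aggregates were counted after lysis of PC12 cells induced with 100 nM tebufenozide to express HTT exon 1 Q103–GFP. Compounds were tested in titration.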
Numbers without * were called inactive; ? = inconclusive; . = not tested or not shown; [ ] = another dose, or the depositor's remark. Sampled rows, rich in hits. Any-hit rate of the full collection: about 8.8%. Unless noted, calls follow the shape of the dose curve; as a rule, active = well fitted inhibition curve with a large enough effect (not every such curve was filed as active); inconclusive = small, poorly fitted or top-dose-only effect, or another doubt; inactive = no such curve, though single readings can be large or run the other way. Potency is read from the fitted curve at half-maximal effect.

SMILES	LMNA splice mod	ALDH1A1 inh	HTT ATP protect	HPGD inh	HttQ103 aggreg
COc1ccc(OCc2cccc(C(=O)Nc3cc(C)on3)c2)cc1	-2%	-3%	-22%[10 µM]	-1%	-5%
CCCCC(=O)O[C@]1(C(=O)CO)[C@H](C)C[C@H]2[C@@H]3CCC4=CC(=O)C=C[C@]4(C)[C@@]3(F)[C@@H](O)C[C@@]21C	.	0%	-11%	1%	26%
CCOC(=O)CSC1=NC(=O)CS1	?	32µM*	-9%	14µM*	-1%
Cc1nc(N2CCN(C)CC2)[nH]c(=O)c1Cc1cccc2ccccc12	-3%	?	-10%[0.074 µM]	-14%	-4%[9.22 µM]
CCc1ccc(OCc2n[nH]c(=S)n2C(C)CCCC(C)C)cc1 (configuration not stated)	?	-9%	-131%	.	-12%
CCc1ccccc1NC(=O)CSc1nnc([C@H](CCSC)NC(=O)OC(C)(C)C)o1	-5%	22µM*	-13%[0.074 µM]	-18%	29%
COc1ccc(N2C(=O)CC(Sc3nc4ccccc4s3)C2=O)cc1OC (configuration not stated)	?	3.5µM*	3%[10 µM]	.	16%[9.22 µM]
CCOC(=O)c1c(CC(C)C)csc1NC(=O)C(C)C	25%	-6%	-13%	1%	-10%
CC(C)(C)C(=O)/C=C/c1ccc(Oc2ccccc2)cc1	?	?	-8%[10 µM]	.	-20%[9.22 µM]
COC(=O)C1=C(C)NC(C)=C(C(=O)OCCN(C)Cc2ccccc2)[C@H]1c1cccc([N+](=O)[O-])c1	?	2%[20.9 µM]	-51%[17.1 µM]	-4%	.
Cc1nn(-c2ccc(Cl)cc2)c(=O)c2ccccc12	.	5%	-15%[10 µM]	.	-14%[9.22 µM]
COc1cc(CSc2nnnn2-c2ccc(C)cc2)cc(OC)c1OC	?	?	-24%[0.074 µM]	-21%	2.5µM*
O=C(CSc1ncn(-c2ccccc2)n1)Nc1nc2ccccc2s1	7%	13µM*	-5%	22µM*	-10%
N#Cc1cc2c(nc1SCC(=O)Nc1sc3c(c1C#N)CCC3)CCC2	17%	-13%	4%	-24%	10%
CN(c1ccccc1)S(=O)(=O)c1ccc(NC(=S)NC(=O)c2ccccc2)cc1	?	10µM*	3%	-20%	?
Cc1cc(C)nc(N2CCC(C(=O)NCc3ccccc3F)CC2)n1	-1%[46 µM]	10%	1%[10 µM]	.	-11%[9.22 µM]
COc1ccc(C(=O)NCC(=O)OCC(=O)c2ccc3c(c2)OCCO3)cc1	0%	7.9µM*	-8%	-13%	2%[1.84 µM]
O=C(CCCCCN1C(=O)c2ccccc2C1=O)NCc1ccco1	2%	-5%	-9%[10 µM]	11µM*	11%
NC(=O)COC(=O)c1ccccc1SCC(=O)NC1CCCCCC1	-1%[9.22 µM]	28µM*	-31%	.	7%
CC(=O)c1ccc(N2CCN(C(=O)c3ccc(NC(=O)C4CCCO4)cc3)CC2)cc1 (configuration not stated)	-3%	-9%	20%[1.9 µM]	25µM*	-13%
CC1=Nc2ccccc2N=C(NC(=O)CSc2nnnn2-c2ccccc2)C1c1ccccc1 (configuration not stated)	?	4.5µM*	10%	-14%	-2%
Cc1ccnc(NC(c2ccccc2O)c2oc(CO)cc(=O)c2O)c1 (configuration not stated)	.	13µM*	-22%	.	-17%
COc1ccc(CCNc2cc(N3CCN(C(=O)c4ccc(C)cc4)CC3)ccc2[N+](=O)[O-])cc1OC	?	8.9µM*	4%[10 µM]	-13%	-10%
CN1CCN(c2ccccc2NC(=O)c2cccc([N+](=O)[O-])c2)CC1	.	7%	-8%[10 µM]	.	11%
Cc1ccc(NS(=O)(=O)c2cccc([N+](=O)[O-])c2)nc1	-9%[46 µM]	11µM*	17%[10 µM]	.	0%
SMILES	LMNA splice mod	ALDH1A1 inh	HTT ATP protect	HPGD inh	HttQ103 aggreg
CCCn1c(-c2ccc(F)cc2)nc2c(N3CCN(CCC(=O)OCC)CC3)nc(C)nc21	.	5%	-40%	-14%	.
CC(C)NC(=O)c1sc2nc3c(c(-c4cccs4)c2c1N)CN(C)CC3	2%	-11%	-3%	-13%	14%
COc1ccc(-c2noc(CN3CCOCC3)n2)cc1OC	4%	22µM*	-8%	-2%	8%
Cc1ccc2c(c1)S/C(=C/c1ccc[n+](CCO)c1)N2C	.	-8%	-46%	.	-19%
COc1ccccc1NC(=O)N1CCC(C(=O)c2ccc(F)cc2)CC1	-1%	1%	1%[10 µM]	-9%	21%
Cc1onc(-c2ccccc2)c1C(=O)NC(=S)Nc1sc2c(c1C#N)CCCC2	-19%	0.5µM*	-9%[10 µM]	?	27%
COc1ccccc1C(OC(=O)c1cccs1)C(=O)NCc1ccco1 (configuration not stated)	-5%	25µM*	-18%	-25%	21%
NCC1OC(n2cnc3c(=O)[nH]c(N)nc32)C(O)C1O (configuration not stated)	-3%	-2%	.	-8%	.
CC(=O)Nc1nonc1-c1nnc(SCC(=O)Nc2c(C)cccc2C)n1-c1ccccc1	19%[46 µM]	.	.	.	.
COc1cc(SC)ccc1C(=O)NC1CCCCC1	3%	?	-16%[10 µM]	22µM*	9%
Cc1oc2cc(O)cc(O)c2c(=O)c1-c1ccc2c(c1)OCCCO2	?	16µM*	-36%	-29%	-19%
O=C(c1ccco1)N1CCN(C(=O)C(Sc2ccccc2)c2ccccc2)CC1 (configuration not stated)	-21%	14µM*	-8%[0.074 µM]	-11%	10µM*
COc1cc2c(cc1OC)C(c1ccc(-c3ccc(Cl)c(Cl)c3)o1)=NCC2	?	-5%	8%[10 µM]	-8%	8.9µM*
CC(=O)N1CCN(CC(=O)Nc2cccc(S(=O)(=O)N3CCCCCC3)c2)CC1	?	-5%	-15%	.	-1%
COc1ccc(CNc2nc(NCc3ccc(OC)cc3)n(C(=O)c3ccccc3[N+](=O)[O-])n2)cc1	-2%	20µM*	-6%	-22%	13%
O=C(NCC1CCCO1)c1ccccc1-c1nc(-c2ccc(Cl)cc2)no1 (configuration not stated)	-13%	-5%	-4%[10 µM]	0%	-13%
COC(=O)CN1C(=O)C(O)(CC(=O)c2ccc(Cl)cc2)c2ccccc21 (configuration not stated)	-6%	0.22µM*	5%[10 µM]	-10%	16%
CN1CCN(C(=S)c2cn(Cc3ccccc3F)c3ccccc23)CC1	-7%[46 µM]	-5%	?	.	-11%
COC(=O)C(C)Sc1nc2c(c(=O)n(C)c(=O)n2C)n1CCC(C)C (configuration not stated)	-2%	?	.	-14%	-4%
CCCC(=O)c1ccc(N2CCC(C)CC2)c(F)c1	5%	4%	.	14µM*	14%
COc1cccc(-n2cc(C(=O)Oc3ccc(F)cc3)c3ccccc3c2=O)c1	-12%[46 µM]	.	.	.	.
COC(=O)CCN(C(=O)C1CCN(S(=O)(=O)c2c(C)noc2/C=C/c2ccccc2F)CC1)c1ccccc1	-3%[46 µM]	.	.	.	.
CCOc1ccccc1NC(=S)NC(=O)CCCOc1ccc(Cl)cc1Cl	?	11µM*	?	-23%	-2%[9.22 µM]
COc1ccccc1CNC(=S)NCCc1ccccc1	?	-3%	3.2µM*	-12%	-4%

Screening results as filed in PubChem BioAssay.
